# Measurements as given in PubChem BioAssay (NCATS).
# Inconclusive results are not listed. Values without a mark were called inactive. Activity calls are given as the source filed them. Calls follow the shape of the dose curve; as a rule, active = well fitted inhibition curve with a large enough effect; inconclusive = small, poorly fitted or top-dose-only effect; inactive = no such curve, though single readings can be large or run the other way. Where a SMILES comes first, the peptide text is derived from it. [ ]: non-standard residue; d: D form. 2Abz = Nc1ccccc1C(=O)O
# Tested on: Zika virus NS2B-NS3 protease (unlinked complex)
# Assay: Primary screen GU Rhodamine qHTS for Zika virus inhibitors: Unlinked NS2B-NS3 protease assay (AID 1347159); also: nearly all actives have a fitted effect of over 60% in size
# Conditions: Recombinant ZIKV NS2B-NS3 protease, Rhodamine110 substrate fluorescence; series mostly up to 107 µM; activity change, negative = inhibition: at the top concentration
# In short: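 Noncovalent NS2B hydrophilic domain–NS3 protease domain complex (25 nM) preincubated 15 min at room temperature with compounds (up to 114 microM) in 10 mM Tris-HCl pH 8.0, 0.01% Tween 20; 1.5 microM Rhodamine110 substrate added, fluorescence change over 15 min fitted to Hill equation.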
# % is scaled to controls: 0 for no effect and ±100 for the full control effect; potency is read from the fitted curve at half-maximal effect.
SMILES,"activity change, negative = inhibition",Potency
CC(=O)[C@@H]1CC[C@]2(C(=O)O)CC[C@]3(C)C(CCC4[C@@]5(C)CC[C@H](O)C(C)(C)C5CC[C@]43C)C12 (stereo not given in full),-17.9% [at 57.1 µM],
CC1=C2C(=O)O[C@@H](c3ccoc3)[C@]2(C)CCC1,,inactive
CC1(C)CC2C3=CCC4C5(C)CCC(OC6OC(CO)C(O)C(OC7OC(CO)C(O)C(OC8OC(CO)C(O)C(OC9OC(COC%10OC(CO)C(O)C(O)C%10O)C(O)C(O)C9O)C8O)C7O)C6O)C(C)(C)C5CCC4(C)C3(C)CCC2(C(=O)O)CC1O (stereo not given),-21.5% [at 19.1 µM],
CC(C)(O)/C=C1/C(=O)C(C)(C)C(=O)C(C)(C)C1(O)O[C@@H]1O[C@H](COC(=O)c2cc(O)c(O)c(O)c2)[C@@H](O)[C@H](O)[C@H]1O (stereo not given in full),-2.63% [at 32.5 µM],
O=C(/C=C/c1ccccc1)OCC1=CC[C@@H]2C(C(=O)O)=CO[C@@H](O[C@@H]3O[C@H](CO)[C@@H](O)[C@H](O)[C@H]3O)[C@H]12,-4.86% [at 57.1 µM],
C[C@H]1C[C@H]2[C@@H]3CCC4=CC(=O)C=C[C@]4(C)[C@@]3(F)[C@@H](O)C[C@]2(C)[C@@]1(O)C(=O)COP(=O)(O)O,0%,
C/C=C/C=C/C(CC(=O)O)Nc1ccc(C=O)cc1 (stereo not given),,11.2 µM (active)
C[C@@H]1C[C@H](O)/C=C/[C@H](O)[C@@H](O)CC(=O)O1,4.13%,
CCC(C)C1NC(=O)C2CCCN2C(=O)C(C(C)C)NC(=O)c2ccccc2NC(=O)C(Cc2ccc(O)cc2)NC(=O)C(C)NC(=O)C(C(C)O)NC1=O (stereo not given) (cyclo([2Abz]VPITAY); configuration not given here),1.08% [at 32.5 µM],
C=CC1C(O[C@@H]2O[C@H](CO)[C@@H](O)[C@H](O)[C@H]2O)OC=C(C(=O)OC)C1CC(=O)O (stereo not given in full),20.6% [at 57.1 µM],
